In PubChem BioAssay:
Activity calls are given as the source filed them.

Columns and labels:
[1] = target: Albumin (Bos taurus) (UniProt P02769); experiment: compounds binding labelled BSA control protein – biochemical, small-molecule microarray, Alexa647 label, 635/667 nm fluorescence, artefact control for SMM control protein annotation, profiling panel (AID 1118); settings: BSA-A647 binding, fluorescence 635 nm, higher = more signal;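 also: score merges 667 nm emission intensity and signal-to-noise per printed compound spot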
[2] = probe aXIP binding to arrayed compounds – biochemical, NeuroSMM set, 635/667 nm fluorescence, primary screen (AID 1119); settings: small-molecule microarray, higher = more signal, called active from +8 up or from −8 down;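 also: probe is the protein aXip251-270 applied at 1 µg/mL to compound-printed slides; binding of probe to printed compounds measured as 667 nm fluorescence plus signal to noise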
[3] = probe aNOTCH3 binding on compound microarray – biochemical, small-molecule microarray, 635/667 nm fluorescence, primary screen (AID 1120); settings: higher = more signal;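 also: probe is a biotin-tagged antibody raised against NOTCH3 rather than NOTCH3 protein; score merges spot fluorescence near 667 nm with spot signal to noise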
[4] = probe aNOTCH2 binding on compound microarray – biochemical, small-molecule microarray, 635/667 nm fluorescence, primary screen (AID 1121); settings: higher = more signal;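 also: score merges feature fluorescence read at 667 nm with its signal to noise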
[5] = target: Carbonic anhydrase 2 (Homo sapiens) (UniProt P00918); experiment: compounds binding carbonic anhydrase 2 – biochemical, small-molecule microarray, Alexa647-labelled CAII, profiling panel (AID 1122); settings: CAII-A647 binding fluorescence, higher = more signal
[6] = COS7 lysate on small-molecule microarray, probe aHis, 635 nm (AID 1123); settings: COS7 cell lysate, fluorescence, higher = more signal;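 also: z-score combines 667nm fluorescence intensity with signal-to-noise per printed compound spot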
[7] = probe aLAP1 signal on lysate-treated microarray – cell lysate, small-molecule microarray, COS7 lysate, primary screen (AID 1124); settings: probe aLAP1, fluorescence, higher = more signal;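 also: lysate comes from COS7 cells expressing LAP1 and is applied at 0.3 µg/mL; score merges spot fluorescence near 667 nm with signal-to-noise over triplicate slides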
[8] = system: Sam68 (KHDRBS1); experiment: compounds binding KHDRBS1 protein – biochemical, small-molecule microarray, 635 nm fluorescence, primary screen (AID 1125); settings: higher = more signal;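 also: score merges 667 nm channel intensity with signal to noise over triplicate slides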
[9] = system: Chordin-like protein 2 (CHRDL2); experiment: compounds binding chordin-like 2 – biochemical, small-molecule microarray, 635 nm fluorescence, primary screen (AID 1126); settings: fluorescence 635 nm, higher = more signal;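 also: printed compound slides probed with Chrdl2 protein at 4 µg/mL for 1 h at 4 C; score merges 667 nm emission intensity with signal to noise over three replicate slides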
[10] = target: Concanavalin-A (Canavalia ensiformis) (UniProt P02866); experiment: compounds binding concanavalin A lectin – biochemical, small-molecule microarray, Alexa647 label, 635 nm, artefact control for SMM control protein annotation, primary screen (AID 1127); settings: ConA-A647 binding fluorescence, higher = more signal;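 also: z combines 667 nm emission intensity with signal-to-noise across three replicate slides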
[11] = compounds binding Alexa647 anti-His antibody – biochemical, small-molecule microarray, 635 nm fluorescence, artefact control for SMM control protein annotation, primary screen (AID 1128); settings: higher = more signal;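 also: score merges feature fluorescence with signal-to-noise for each printed compound spot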
[12] = system: Human papillomavirus type 1a E7 protein (residues 1-88); experiment: HPV1a E7 small-molecule binders, primary screen, biochemical, small-molecule microarray, residues 1-88, 635 nm (AID 1129); settings: small-molecule microarray binding, fluorescence 635 nm; higher = more signal
[13] = target: Focal adhesion kinase 1 (Homo sapiens) (UniProt Q05397); experiment: PTK2 protein binding on printed compound slides – biochemical, small-molecule microarray, 635/667 nm fluorescence, BSA, DTT, primary screen (AID 1130); settings: 635 nm fluorescence, higher = more signal;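 also: composite of spot emission at 667 nm and signal to noise over triplicate slides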
[14] = system: Fibrinogen (Alexa647-labelled); experiment: Alexa647-fibrinogen binding to printed small molecules – biochemical, small-molecule microarray, 635/667 nm fluorescence, artefact control for SMM control-protein annotation, profiling panel (AID 1131); settings: fibrinogen-A647 binding fluorescence, higher = more signal;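 also: z-score merges 667 nm fluorescence with per-spot signal-to-noise over triplicate slides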
[15] = target: Follistatin (Homo sapiens) (UniProt P19883); experiment: FST protein binding to printed compounds – biochemical, small-molecule microarray, 635/667 nm fluorescence, primary screen (AID 1132); settings: 635 nm fluorescence, higher = more signal
[16] = target: Fibroblast growth factor 2 (Homo sapiens) (UniProt P09038); experiment: basic fibroblast growth factor binding to printed compounds – biochemical, small-molecule microarray, 635/667 nm fluorescence, primary screen (AID 1133); settings: FGF2, fluorescence 635/667, higher = more signal
[17] = JC-1 mitochondrial potential readout, lung cancer cells – cell-based, A549, JC-1 fluorescence, basal, 24 h, 100 nL, profiling panel (AID 1138); settings: higher = more signal;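 also: A549 lung adenocarcinoma cells under basal conditions with no added stimulus; test concentration not given here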
[18] = system: Lefty1; experiment: Lefty1 protein binding to printed compounds – biochemical, small-molecule microarray, 635/667 nm fluorescence, primary screen (AID 1139); settings: fluorescence 635/667, higher = more signal
[19] = system: wheat germ agglutinin (Triticum aestivum), Alexa647-labelled; experiment: Alexa647-WGA lectin binding to printed small molecules – biochemical, small-molecule microarray, 635/667 nm fluorescence, artefact control for SMM control-protein annotation, profiling panel (AID 1140); settings: WGA-A647 binding, 635 nm fluorescence, higher = more signal;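 also: score merges 667 nm feature emission with signal to noise over triplicate slides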
[20] = target: Luciferin 4-monooxygenase (Photinus pyralis) (UniProt P08659); experiment: inhibition of purified Photinus pyralis luciferase – biochemical, luminescence, purified enzyme, 2006 set, primary screen (AID 1141); settings: purified firefly luciferase, SteadyGlo luminescence, 30 min; higher = more signal, called active from +8 up or from −8 down;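 also: cell-free assay with purified firefly luciferase at 100 ng per well in PBS; test concentration not given here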
Sequence of Luciferin 4-monooxygenase (Photinus pyralis) (P08659 whole entry, looked up): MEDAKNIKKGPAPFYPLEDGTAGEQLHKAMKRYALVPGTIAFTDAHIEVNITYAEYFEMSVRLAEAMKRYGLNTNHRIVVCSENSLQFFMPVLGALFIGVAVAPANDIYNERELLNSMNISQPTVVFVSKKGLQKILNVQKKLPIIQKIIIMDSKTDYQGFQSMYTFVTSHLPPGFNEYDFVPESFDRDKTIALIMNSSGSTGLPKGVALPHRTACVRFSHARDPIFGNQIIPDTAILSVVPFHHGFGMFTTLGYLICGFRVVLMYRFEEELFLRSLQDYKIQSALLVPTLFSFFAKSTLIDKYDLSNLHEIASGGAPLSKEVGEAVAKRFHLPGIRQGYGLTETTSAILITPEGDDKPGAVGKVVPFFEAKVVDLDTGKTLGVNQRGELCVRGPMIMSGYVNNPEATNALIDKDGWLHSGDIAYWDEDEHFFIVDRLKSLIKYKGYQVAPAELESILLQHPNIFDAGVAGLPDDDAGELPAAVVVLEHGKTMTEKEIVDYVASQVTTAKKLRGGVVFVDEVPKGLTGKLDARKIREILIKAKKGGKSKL

Sequence of Focal adhesion kinase 1 (Homo sapiens) (Q05397 whole entry, looked up): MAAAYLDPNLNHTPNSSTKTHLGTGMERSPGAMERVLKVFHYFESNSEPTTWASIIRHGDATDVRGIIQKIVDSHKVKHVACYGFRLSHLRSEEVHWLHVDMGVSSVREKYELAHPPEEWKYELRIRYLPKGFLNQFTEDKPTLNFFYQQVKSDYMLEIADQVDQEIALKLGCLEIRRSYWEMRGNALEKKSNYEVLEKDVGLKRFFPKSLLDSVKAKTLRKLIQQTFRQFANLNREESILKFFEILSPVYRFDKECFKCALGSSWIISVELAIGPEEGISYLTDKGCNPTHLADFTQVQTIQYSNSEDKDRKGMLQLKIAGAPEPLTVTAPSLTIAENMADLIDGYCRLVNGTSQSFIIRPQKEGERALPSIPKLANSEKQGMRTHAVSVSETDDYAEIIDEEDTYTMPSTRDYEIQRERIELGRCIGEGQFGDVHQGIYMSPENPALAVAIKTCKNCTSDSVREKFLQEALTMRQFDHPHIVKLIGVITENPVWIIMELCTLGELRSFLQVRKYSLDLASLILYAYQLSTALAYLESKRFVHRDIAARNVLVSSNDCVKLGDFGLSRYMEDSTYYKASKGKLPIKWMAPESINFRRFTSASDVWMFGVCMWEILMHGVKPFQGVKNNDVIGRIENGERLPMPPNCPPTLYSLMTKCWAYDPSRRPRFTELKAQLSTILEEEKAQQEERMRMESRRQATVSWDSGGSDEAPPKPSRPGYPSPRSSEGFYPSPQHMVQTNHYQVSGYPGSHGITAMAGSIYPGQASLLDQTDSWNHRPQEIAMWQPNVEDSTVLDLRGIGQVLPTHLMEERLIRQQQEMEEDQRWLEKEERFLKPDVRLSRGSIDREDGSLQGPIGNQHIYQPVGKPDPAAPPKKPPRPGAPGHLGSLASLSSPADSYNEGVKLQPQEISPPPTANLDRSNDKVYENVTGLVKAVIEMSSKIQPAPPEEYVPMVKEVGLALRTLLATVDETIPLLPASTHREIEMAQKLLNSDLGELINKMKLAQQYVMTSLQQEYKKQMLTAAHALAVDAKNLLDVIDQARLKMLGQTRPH
Sequence of Follistatin (Homo sapiens) (P19883 whole entry, looked up): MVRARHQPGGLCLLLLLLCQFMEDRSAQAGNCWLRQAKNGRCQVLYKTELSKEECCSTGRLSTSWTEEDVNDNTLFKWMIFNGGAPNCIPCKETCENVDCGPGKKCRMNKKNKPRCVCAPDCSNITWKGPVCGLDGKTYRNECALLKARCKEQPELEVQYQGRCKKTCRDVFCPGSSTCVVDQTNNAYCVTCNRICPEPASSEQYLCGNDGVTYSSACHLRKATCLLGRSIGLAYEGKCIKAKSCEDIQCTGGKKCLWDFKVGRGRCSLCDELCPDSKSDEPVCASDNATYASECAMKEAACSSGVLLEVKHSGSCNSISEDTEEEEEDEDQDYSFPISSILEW
Sequence of Albumin (Bos taurus) (P02769 whole entry, looked up): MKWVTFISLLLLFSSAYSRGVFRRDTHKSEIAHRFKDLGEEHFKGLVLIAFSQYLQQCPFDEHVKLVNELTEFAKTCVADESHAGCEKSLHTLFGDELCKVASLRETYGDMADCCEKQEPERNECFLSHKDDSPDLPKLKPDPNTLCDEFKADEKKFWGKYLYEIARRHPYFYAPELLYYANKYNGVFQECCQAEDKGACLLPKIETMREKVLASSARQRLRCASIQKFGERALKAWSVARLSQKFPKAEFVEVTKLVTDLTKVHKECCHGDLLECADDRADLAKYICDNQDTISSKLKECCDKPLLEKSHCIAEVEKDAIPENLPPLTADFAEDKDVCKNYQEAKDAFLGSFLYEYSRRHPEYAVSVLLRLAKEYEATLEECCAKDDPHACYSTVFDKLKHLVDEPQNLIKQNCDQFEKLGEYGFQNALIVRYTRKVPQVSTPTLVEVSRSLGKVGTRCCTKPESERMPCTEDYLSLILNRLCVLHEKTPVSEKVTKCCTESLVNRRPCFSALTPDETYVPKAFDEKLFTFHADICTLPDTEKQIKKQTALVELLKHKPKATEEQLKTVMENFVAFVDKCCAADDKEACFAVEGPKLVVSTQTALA
Sequence of Fibroblast growth factor 2 (Homo sapiens) (P09038 whole entry, looked up): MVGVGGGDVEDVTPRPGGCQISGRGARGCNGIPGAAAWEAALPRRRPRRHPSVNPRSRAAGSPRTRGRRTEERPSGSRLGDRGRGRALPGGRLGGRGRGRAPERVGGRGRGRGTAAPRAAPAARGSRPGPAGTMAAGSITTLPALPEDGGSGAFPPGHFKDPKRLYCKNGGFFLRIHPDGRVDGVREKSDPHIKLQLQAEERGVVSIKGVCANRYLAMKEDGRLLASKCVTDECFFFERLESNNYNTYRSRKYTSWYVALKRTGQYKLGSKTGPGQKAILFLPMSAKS
Sequence of Concanavalin-A (Canavalia ensiformis) (P02866 whole entry, looked up): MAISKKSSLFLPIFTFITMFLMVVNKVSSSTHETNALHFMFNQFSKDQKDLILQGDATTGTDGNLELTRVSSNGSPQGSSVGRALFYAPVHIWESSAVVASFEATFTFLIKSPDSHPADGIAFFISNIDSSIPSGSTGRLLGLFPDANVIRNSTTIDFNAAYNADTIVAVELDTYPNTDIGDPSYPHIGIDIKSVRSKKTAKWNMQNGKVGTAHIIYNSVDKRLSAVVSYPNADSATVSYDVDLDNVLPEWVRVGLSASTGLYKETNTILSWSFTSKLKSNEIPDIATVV

Structure (SMILES): CC(C)OC(=O)C=C1C[C@@H](c2ccccc2C(F)(F)F)O[C@@H](c2ccccc2C(F)(F)F)O1
- composite z-score [1]: 0.629
- composite Z-score [2]: -0.309 (inactive)
- composite z-score [3]: -0.0044
- composite z-score [4]: -0.216
- composite z-score [5]: -0.0962
- composite z-score [6]: 0.387
- composite z-score [7]: 0.354
- composite z-score [8]: 0.609
- composite z-score [9]: 0.0577
- composite z-score [10]: 0.257
- composite z-score [11]: 0.209
- composite z-score [12]: 0.737
- composite z-score [13]: 0.554
- composite z-score [14]: 0.183
- composite z-score [15]: -0.0154
- composite z-score [16]: 0.179
- z-score [17]: 1.81
- composite z-score [18]: 0.109
- composite z-score [19]: 0.127
- z-score [20]: 0.464 (inactive)

Structure (SMILES): [N-]=[N+]=NCc1ccccc1C[C@]1(C(=O)O)N=C(c2ccc(OCCCO)cc2)O[C@H]1c1ccccc1N=[N+]=[N-]
- composite z-score [1]: 0.82
- composite Z-score [2]: -0.17 (inactive)
- composite z-score [3]: 0.238
- composite z-score [4]: 0.0755
- composite z-score [5]: 0.55
- composite z-score [6]: 2.64
- composite z-score [7]: 0.571
- composite z-score [8]: 1.32
- composite z-score [9]: -0.958
- composite z-score [10]: 1.05
- composite z-score [11]: 0.906
- composite z-score [12]: 1.19
- composite z-score [13]: 0.532
- composite z-score [14]: 0.985
- composite z-score [15]: 1.1
- composite z-score [16]: 0.582
- z-score [17]: -1.17
- composite z-score [18]: 0.354
- composite z-score [19]: 1.2
- z-score [20]: -13.8 (active)

Structure (SMILES): COc1ccc([Si](C)(C)[C@H]2[C@H](CCO)O[C@@]3(C(=O)N(C)c4c(Br)cc(C)cc43)[C@@H]2C)cc1
- composite z-score [1]: -0.094
- composite Z-score [2]: -0.303 (inactive)
- composite z-score [3]: -0.0596
- composite z-score [4]: -0.0793
- composite z-score [5]: 0.473
- composite z-score [6]: 1
- composite z-score [7]: 0.0847
- composite z-score [8]: 0.953
- composite z-score [9]: 0.344
- composite z-score [10]: 1.07
- composite z-score [11]: 0.494
- composite z-score [12]: 0.969
- composite z-score [13]: 0.295
- composite z-score [14]: 0.15
- composite z-score [15]: 0.675
- composite z-score [16]: 0.425
- z-score [17]: -1.69
- composite z-score [18]: 0.486
- composite z-score [19]: 0.773
- z-score [20]: 0.481 (inactive)

Structure (SMILES): O=C1O[C@H](c2ccccc2)[C@H](c2ccccc2)N2[C@H]1[C@@H](C(=O)Nc1nc3ccccc3s1)[C@]1(C(=O)Nc3ccc(C#CCCO)cc31)[C@H]2c1ccc(OCCO)cc1
- composite z-score [1]: 0.797
- composite Z-score [2]: 0.0956 (inactive)
- composite z-score [3]: 0.134
- composite z-score [4]: 0.0785
- composite z-score [5]: 0.419
- composite z-score [6]: 1.42
- composite z-score [7]: 0.516
- composite z-score [8]: 1.32
- composite z-score [9]: 0.586
- composite z-score [10]: 1.09
- composite z-score [11]: 1.18
- composite z-score [12]: 1.18
- composite z-score [13]: 0.232
- composite z-score [14]: 0.9
- composite z-score [15]: 1.43
- composite z-score [16]: 1.15
- z-score [17]: -2.36
- composite z-score [18]: 1.16
- composite z-score [19]: 1.04
- z-score [20]: -2.97 (inactive)

Structure (SMILES): Cc1ccc(C(C)CC(O)C2C=CC3C(=O)N(C)C(=O)C3N2NC(=O)OC(C)(C)C)o1 (stereo not given)
- composite z-score [1]: 1.01
- composite Z-score [2]: 1.31 (inactive)
- composite z-score [3]: 0.18
- composite z-score [4]: -0.0925
- composite z-score [5]: 0.642
- composite z-score [6]: 2.44
- composite z-score [7]: 0.934
- composite z-score [8]: 1.21
- composite z-score [9]: 0.541
- composite z-score [10]: 1.05
- composite z-score [11]: 1.65
- composite z-score [12]: 1.01
- composite z-score [13]: 0.759
- composite z-score [14]: 0.314
- composite z-score [15]: 0.997
- composite z-score [16]: 0.48
- z-score [17]: -0.475
- composite z-score [18]: 0.444
- composite z-score [19]: 0.563
- z-score [20]: -1.3 (inactive)
